# Assay outcomes from PubChem.
# PPC-1+TRAIL kill: compounds killing PPC-1 cancer cells with TRAIL present, primary screen, TRAIL potentiator project, ATPLite luminescence, uHTS; PPC-1 cells + TRAIL, ATPLite viability luminescence; cell killing (% activity), % at 4 µM or 5 µM; 0.41% of 220,000 active;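 active = cell killing above 50% in the first pass at 4 µM, then a duplicate retest at 5 µM averaging 50% or more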;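 also: plate controls were cells with TRAIL plus DMSO for no effect and medium-only wells lacking cells for full effect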
# C8 TRAIL sens: viability loss with TRAIL in NB7+C8 cells, primary screen, TRAIL sensitizer project, cell-based, ATPlite luminescence; 1% of 360,000 active; inhibition (viability loss, TRAIL sensitization), % at 10 µM;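 active = compounds causing at least 50% loss of cell viability in the single-dose screen, relative to plate controls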
# HIF-2a inh: HIF-2a reporter inhibitors, primary screen, luminescence, 786-0 RCC cells; 786-0 RCC cells HIF-2a reporter, luciferase luminescence, overnight; inhibition, % at 18.8 µM; 0.72% of 360,000 active; AID 624352, 2012;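 active = inhibition of the luminescence signal of 40% or more relative to plate controls, in a single-dose primary screen at 18.75 µM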
# iPSC survival up: enhancers of single-cell hiPSC survival, primary screen, ATPlite luminescence. 100% = ROCK inhibitor wells, 0% = DMSO. 0.044% of 360,000 active. survival enhancement, % at 20 µM; in the data active = survival enhancement above about 18%;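 also: cells exposed to compounds for 16 hours before the ATP read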
# CF NFkB block: inhibitors of PAF-induced NF-kB signaling, primary screen, cell-based, GFP fluorescence, uHTS; KKLEB NF-kB-GFP reporter, GFP fluorescence overnight; inhibition, % at 5 µM; 0.86% of 360,000 active; AID 588850, 2011;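 active = at least 50% inhibition at 5 µM, scaled per plate between neutral and stimulator controls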;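 also: PAF is a Pseudomonas aeruginosa culture filtrate used as stimulus; plate controls were PAF-stimulated DMSO wells for no effect and unstimulated DMSO wells for full effect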
# KKLEB cytotox: cytotoxicity in KKLEB CF airway cells, primary screen, cytotoxicity control for CF NF-kB inhibitor project, cell-based, uHTS, fluorescence assay plates. KKLEB CF airway cells viability, ATPlite luminescence, overnight; hits give low values; cells stimulated with P. aeruginosa culture filtrate. activity change (cytotoxicity), % at 5 µM. 0.36% of 360,000 active;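 active = corrected activity change at or below -50% at 5 µM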
# CF NFkB inh conf: inhibitors of PAF-induced NF-kB signaling, retest, confirmation, cell-based, GFP fluorescence, single concentration. 64% of 1,300 active. inhibition, % at 5 µM. shares compounds with CF NFkB block. KKLEB CF airway cells, overnight; in the data active = inhibition above about 40%;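 also: stimulus PAF is a Pseudomonas aeruginosa filtrate and not platelet activating factor; plate controls were DMSO wells with stimulus for no effect and unstimulated DMSO wells for full effect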
# The depositor's hits bear a star; x = not tested or not shown. Rows were chosen to be rich in hits. Some 2.2% of all compounds tested hit in one or more screens of this group.
SMILES,PPC-1+TRAIL kill,C8 TRAIL sens,HIF-2a inh,iPSC survival up,CF NFkB block,KKLEB cytotox,CF NFkB inh conf
O=C(O)CCC(=O)Nc1ccc(Oc2ncnc3cc(Cl)ccc23)nc1,13,0,15,0,2,6,x
Cc1cccc(N2CCN(C(=O)c3ccc(Cl)c(NC4=NC5CS(=O)(=O)CC5S4)c3)CC2C)c1 (configuration not stated),x,10,2,0,-8,4,x
CC1=C(C(=O)OCc2ccccc2)C(c2cccc([N+](=O)[O-])c2)NC(=O)N1 (configuration not stated),x,1,14,0,6,-9,x
O=C(CN(C(=O)c1csnn1)c1cccc(Cl)c1)NCCc1ccccc1,x,-1,6,0,5,-16,x
O=C(COC(=O)C1CCN(c2ccc(C(F)(F)F)cn2)CC1)Nc1cccc(F)c1,x,-7,-4,0,64*,-18,19
CC(=O)OCC(=O)C1(O)CCC2C3CC(C)C4=CC(=O)C=CC4(C)C3=CCC21C (configuration not stated),x,-2,21,0,45,5,x
CC(=O)C1=C(c2cccc([N+](=O)[O-])c2)N(C(C)=O)n2c(C)nnc2S1,20,-3,-121,-3,52*,-40,22
C/C(=N/Nc1ccccc1[N+](=O)[O-])c1ccc([N+](=O)[O-])cc1,x,-7,14,2,51*,-38,24
COc1ccc(NC(=O)c2ccccc2NC(=O)CN2CCCCCC2)cc1,x,-20,-32,0,14,1,x
Cc1cc(C(=O)CSc2nnc(-c3ccccc3)n2-c2ccccc2)c(C)n1-c1ncn[nH]1,33,-14,8,2,4,16,x
CCN(CC)CCN(C(=O)CCS(=O)(=O)c1ccccc1)c1nc2cc3c(cc2s1)OCO3,x,-11,12,0,53*,-7,3
COc1ccc(NC(=O)c2cc3c(CO)cnc(C)c3oc2=Nc2cccc(F)c2)c(OC)c1,x,-6,8,-1,52*,-33,26
Nc1ccc2nc(-c3ccccc3)c(-c3ccccc3)nc2c1,x,6,14,-1,67*,-16,5
O=C(c1cc(-c2ccc(Cl)cc2Cl)on1)N1CCCCCC1,x,15,-177,0,3,-9,x
COc1ccc(CC(=O)Oc2ccc(C)cc2Br)cc1OC,x,-6,8,0,19,1,x
COc1ccccc1OCc1nnc(SCC(=O)Nc2ccc(N3CCOCC3)cc2)n1C,x,2,-15,0,-2,14,x
COc1ccc(N(Cc2cc(=O)[nH]c3ccccc23)C(=O)CCl)cc1,x,96*,2,0,75*,-33,71*
CC(C)(CNC(=O)CC1C(=O)NCCN1Cc1cccc(F)c1F)N1CCOCC1 (configuration not stated),x,-3,9,0,9,4,x
COc1ccc(OC)c(-c2nnc3n2N=C(c2ccc(OC)c(OC4CCOC4)c2)CS3)c1 (configuration not stated),x,-1,20,0,54*,-10,65*
CCn1c2ccccc2c2cc(NC(=O)CN(C)CC(=O)Nc3ccc(N4CCOCC4)cc3)ccc21,7,-8,26,0,-18,8,x
CCOC(=O)C(CC)n1cnc2c(nnn2-c2ccc(F)cc2)c1=O (configuration not stated),x,10,-16,0,5,-7,x
CC(NC(=O)c1ccc([N+](=O)[O-])o1)C1CC2CCC1C2 (configuration not stated),x,-9,7,0,62*,-9,25
O=S(=O)(c1ccc(Br)cc1)c1cnc2ccccc2n1,12,-3,27,-5,57*,-20,49*
COc1ccc(S(=O)(=O)N2CCCCC2)cc1NC(=O)c1ccco1,x,-25,3,0,11,-8,x
CC(=O)OCC(=O)[C@@]1(O)CC[C@H]2[C@@H]3CCC4=CC(=O)CC[C@]4(C)[C@H]3C(=O)C[C@@]21C,-6,-7,1,4,-9,26,x
SMILES,PPC-1+TRAIL kill,C8 TRAIL sens,HIF-2a inh,iPSC survival up,CF NFkB block,KKLEB cytotox,CF NFkB inh conf
O=C(C#Cc1ccccc1)c1ccccc1,x,93*,6,-5,99*,-28,44*
COc1nc(-c2ccc(C)cc2)ccc1-c1noc(-c2cccnc2)n1,-18,11,-6,5,53*,-32,19
CCOC(=O)c1[nH]c(C)c(C(=O)N2CCc3ccccc32)c1C,-20,10,12,-1,54*,-36,57*
CCOc1ccccc1N1CCN(c2nc3ccccc3nc2C(C#N)C(=O)OC)CC1 (configuration not stated),18,7,22,-1,90*,-7,47*
C=CCNC(=O)C1CCC(=O)N1S(=O)(=O)c1ccc(C)cc1 (configuration not stated),x,-1,15,0,4,-6,x
O=C(/C=C/c1cccc([N+](=O)[O-])c1)NC(=S)Nc1ccc(CN2CCOCC2)cc1,17,6,14,-4,67*,-34,55*
COc1ccc(NS(=O)(=O)c2cccc(NC(=O)c3cnccn3)c2)cc1Br,5,-1,21,0,-10,8,x
CCC(=O)O[C@]1(C(=O)CCl)[C@@H](C)C[C@H]2[C@@H]3CCC4=CC(=O)C=C[C@]4(C)[C@@]3(F)[C@@H](O)C[C@@]21C,30,5,24,-1,77*,17,18
Cc1c(CCNC=O)cc(C)c2c3c(oc12)CCCC3,x,16,-272,-1,58*,-12,19
CC1=NN(c2ccccc2)C(=O)/C1=C/C=C/c1ccc(N(C)C)cc1,30,18,-89,-1,-15,2,x
O=C1NC(=S)N/C1=C/c1cccnc1,17,-6,12,-1,52*,-6,46*
CC(=O)c1c(O)cc(O)c(C(C)=O)c1O,3,2,-3,0,59*,-11,52*
O=S(=O)(NC(=S)c1ccccc1)c1ccccc1,x,-16,13,0,-16,1,x
COC(=O)C1=C(C)NC(C)=C(C(=O)OCC(C)C)C1c1ccccc1[N+](=O)[O-] (configuration not stated),x,13,25,-2,83*,-1,58*
COc1ccc(Nc2ccnc3ccccc23)cc1,9,-4,-35,6,34,-5,x
Cc1c(/C(O)=C2/C(=O)C(=O)N(Cc3cccnc3)C2c2cccs2)cnn1-c1ccccc1 (configuration not stated),44,6,-18,2,-2,-6,x
